Test results taken from publication PMC5700166.

Assays:
[1] = target: T1, GST-Nv-NF-kB (Ser allele) (Nematostella vectensis, UniProt A7UNT2 2-411); test: protein-binding microarray (PBM); PBM: ~300 nM protein, 6 mM HEPES pH 7.8, 80 mM KCl, 0.5 mM EDTA, 0.5 mM EGTA, 6% glycerol, 35 ng/ul poly-dIdC, 1% milk, 1 h, room temperature; Ap Aiptasia and Nv Nematostella (sea anemones) / Co Capsaspora / Aq Amphimedon (sponge) / Dm Drosophila / Hu human; RHD is the Rel homology domain; high values mean tight binding; details: dsDNA, one strand shown
T1 sequence: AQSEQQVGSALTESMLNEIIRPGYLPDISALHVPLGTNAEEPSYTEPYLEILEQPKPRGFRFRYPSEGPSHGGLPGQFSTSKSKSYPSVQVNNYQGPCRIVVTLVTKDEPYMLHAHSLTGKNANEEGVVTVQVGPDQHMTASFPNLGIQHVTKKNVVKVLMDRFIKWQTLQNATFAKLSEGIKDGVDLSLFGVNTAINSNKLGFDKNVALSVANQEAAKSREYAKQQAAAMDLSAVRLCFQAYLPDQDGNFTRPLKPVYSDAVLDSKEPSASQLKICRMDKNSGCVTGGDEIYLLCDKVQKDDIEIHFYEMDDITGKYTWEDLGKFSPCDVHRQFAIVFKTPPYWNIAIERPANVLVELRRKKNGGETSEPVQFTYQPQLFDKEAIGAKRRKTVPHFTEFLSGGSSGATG

GST-Hu-p50 = GST-Hu-p50 (Homo sapiens, UniProt P19838 7-356); test: as above; details: dsDNA, one strand shown
Sequence of GST-Hu-p50 (P19838 7-356): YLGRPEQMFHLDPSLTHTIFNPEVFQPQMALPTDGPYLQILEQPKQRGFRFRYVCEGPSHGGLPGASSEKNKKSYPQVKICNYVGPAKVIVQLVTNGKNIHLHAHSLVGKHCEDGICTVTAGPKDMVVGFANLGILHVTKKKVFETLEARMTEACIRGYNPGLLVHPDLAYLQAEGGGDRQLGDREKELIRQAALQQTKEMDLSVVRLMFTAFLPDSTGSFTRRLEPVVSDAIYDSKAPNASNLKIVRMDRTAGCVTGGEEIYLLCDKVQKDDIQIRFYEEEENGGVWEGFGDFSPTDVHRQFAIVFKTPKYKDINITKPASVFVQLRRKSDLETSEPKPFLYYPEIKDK

| Sequence | binding signal [1] [z-score] | binding signal (GST-Hu-p50) [z-score] |
| --- | --- | --- |
| CCGATTAACATCAGGGGACAACCTGATGTTAATCGGGTCTTGATTCGCTTGACGCTGCTG | 4.41 | 4.2 |
| CCGATTAACATCAGGAACGCCCCTGATGTTAATCGGGTCTTGATTCGCTTGACGCTGCTG | 1.92 | 3 |
| CCGATTAACATCAGGGGGTGAAATGATGTTAATCGGGTCTTGATTCGCTTGACGCTGCTG | 4.3 | 4.19 |
| CCGATTAACATCAAATCACCCCCTGATGTTAATCGGGTCTTGATTCGCTTGACGCTGCTG | 5.42 | 4.62 |
| CCGATTAACATCAAGGGATTTTCTGATGTTAATCGGGTCTTGATTCGCTTGACGCTGCTG | 5.14 | 4.49 |
| CCGATTAACATCAGAGAAGTCCCTGATGTTAATCGGGTCTTGATTCGCTTGACGCTGCTG | 5.95 | 5.25 |
| CCGATTAACATCAGGATATCCCCTGATGTTAATCGGGTCTTGATTCGCTTGACGCTGCTG | 6.27 |  |
| CCGATTAACATCAGGAGTTACCCTGATGTTAATCGGGTCTTGATTCGCTTGACGCTGCTG | 1.4 | 2.44 |
| CCGATTAACATCAGGGATTTTGATGATGTTAATCGGGTCTTGATTCGCTTGACGCTGCTG | 2.92 | 2.85 |
| CCGATTAACATCAGGCCTTCCCCTGATGTTAATCGGGTCTTGATTCGCTTGACGCTGCTG | 5.25 |  |
| CCGATTAACATCAGGGGGGGTACTGATGTTAATCGGGTCTTGATTCGCTTGACGCTGCTG | 4.19 | 3.91 |
| CCGATTAACATCAACATGGGAATTGATGTTAATCGGGTCTTGATTCGCTTGACGCTGCTG | 1.75 | 1.37 |
| CCGATTAACATCACGGGAATCCCTGATGTTAATCGGGTCTTGATTCGCTTGACGCTGCTG | 4.38 | 3.99 |
| CCGATTAACATCAGGGGGGAACATGATGTTAATCGGGTCTTGATTCGCTTGACGCTGCTG | 6.09 |  |
| CCGATTAACATCAAATTCCCACTTGATGTTAATCGGGTCTTGATTCGCTTGACGCTGCTG | 3.95 | 3.73 |
| CCGATTAACATCACTAAAATCCCTGATGTTAATCGGGTCTTGATTCGCTTGACGCTGCTG | 3.42 | 3.2 |
| CCGATTAACATCAGAAGTTTCCCTGATGTTAATCGGGTCTTGATTCGCTTGACGCTGCTG | 5.14 | 4.43 |

| Sequence | binding signal [1] [z-score] | binding signal (GST-Hu-p50) [z-score] |
| --- | --- | --- |
| CCGATTAACATCAAAAACTCCCATGATGTTAATCGGGTCTTGATTCGCTTGACGCTGCTG | 4.52 | 4.38 |
| CCGATTAACATCAAGGGGGGATATGATGTTAATCGGGTCTTGATTCGCTTGACGCTGCTG | 4.16 | 4.95 |
| CCGATTAACATCATCCGGGAAAATGATGTTAATCGGGTCTTGATTCGCTTGACGCTGCTG | 5.1 | 2.14 |
| CCGATTAACATCAAGGAAAACCCTGATGTTAATCGGGTCTTGATTCGCTTGACGCTGCTG | 1.6 | 2.22 |
| CCGATTAACATCAAATGTGGGAATGATGTTAATCGGGTCTTGATTCGCTTGACGCTGCTG | 1.31 |  |
| CCGATTAACATCAGGGAGTTTACTGATGTTAATCGGGTCTTGATTCGCTTGACGCTGCTG | 3.63 |  |
| CCGATTAACATCAAAAATTTTCCTGATGTTAATCGGGTCTTGATTCGCTTGACGCTGCTG | 1.32 | 2.23 |
| CCGATTAACATCAAATTTACCCCTGATGTTAATCGGGTCTTGATTCGCTTGACGCTGCTG | 5.32 |  |
| CCGATTAACATCAGGAAATTTGATGATGTTAATCGGGTCTTGATTCGCTTGACGCTGCTG | 1.01 | 1 |
| CCGATTAACATCAGGGTATTTACTGATGTTAATCGGGTCTTGATTCGCTTGACGCTGCTG | 4.72 | 5.1 |
| CCGATTAACATCAGATCTTCCCCTGATGTTAATCGGGTCTTGATTCGCTTGACGCTGCTG | 6.54 | 5.04 |
| CCGATTAACATCAGGGGAAGGTATGATGTTAATCGGGTCTTGATTCGCTTGACGCTGCTG | 5.76 | 3.52 |
| CCGATTAACATCAGGTAATTCCATGATGTTAATCGGGTCTTGATTCGCTTGACGCTGCTG | 3.72 | 2.14 |
| CCGATTAACATCAGAATGCCCCCTGATGTTAATCGGGTCTTGATTCGCTTGACGCTGCTG | 3.07 | 4.7 |
| CCGATTAACATCAGTAATTCCCATGATGTTAATCGGGTCTTGATTCGCTTGACGCTGCTG | 3.61 | 3 |
| CCGATTAACATCAGGAAAGCCCCTGATGTTAATCGGGTCTTGATTCGCTTGACGCTGCTG | 6.08 |  |
| CCGATTAACATCAAAATTTCACCTGATGTTAATCGGGTCTTGATTCGCTTGACGCTGCTG | 3.88 | 3.28 |
